Compounds without any hit were thinned out: in the full panel of roughly 79,000, 15% have a hit. A number with no mark means an inactive call. Active and inactive are the calls of the source. Cut-off read from the data, not from the text of the source: active = growth inhibition above about 70%; inactive = the rest.
Legend:
[1] = NCI Yeast Anticancer Drug Screen. Data for the rad50 strain (AID 155);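 note: 0% = growth of vehicle-only cultures of the same strain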; settings: S. cerevisiae rad50 strain growth inhibition; at 50.0 µM; stronger effect = higher value
Method in brief: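 A DNA repair-deficient yeast mutant serves as the test organism; compound-induced growth inhibition is calculated against vehicle-treated cells.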

[2] = NCI Yeast Anticancer Drug Screen. Data for the mec2-1 strain (AID 157); settings: S. cerevisiae mec2-1 strain, at 50.0 µM, stronger effect = higher value
Method in brief: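 Vehicle-treated cultures served as reference for growth inhibition of compound-exposed mec2-1 yeast.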

[3] = NCI Yeast Anticancer Drug Screen. Data for the sgs1 mgt1 strain (AID 161);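 note: 0% = growth of cultures given vehicle only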; settings: S. cerevisiae sgs1 mgt1 strain, at 50.0 µM, stronger effect = higher value
Method in brief: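 Genetically altered yeast, compound exposure, growth inhibition relative to vehicle.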

[4] = NCI Yeast Anticancer Drug Screen. Data for the cln2 rad14 strain (AID 165);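 note: 0% = growth equal to vehicle treated cultures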; settings: S. cerevisiae cln2 rad14 strain, at 50.0 µM, stronger effect = higher value
Method in brief: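 Each compound was tested on cln2 rad14 yeast. Inhibition of growth was calculated against vehicle-exposed controls.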

[5] = NCI Yeast Anticancer Drug Screen. Data for the bub3 strain (AID 167); settings: S. cerevisiae bub3 mutant strain, at 50.0 µM, stronger effect = higher value
Method in brief: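 Inhibition values come from growth of compound-treated mutant yeast normalised to vehicle-treated controls.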

[6] = NCI Yeast Anticancer Drug Screen. Data for the mlh1 rad18 strain (AID 175); settings: S. cerevisiae mlh1 rad18 strain growth inhibition; at 50.0 µM; stronger effect = higher value
Method in brief: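 Vehicle-treated cultures served as the reference for growth inhibition in a yeast strain carrying DNA damage repair alterations exposed to each compound.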

Compound | growth inhibition [1] | growth inhibition [2] | growth inhibition [3] | growth inhibition [4] | growth inhibition [5] | growth inhibition [6]
COC(=O)c1ccc(S(=O)(=O)O)cc1[N+](=O)[O-] | 3.05% | 11.9% | 2.5% | -11.2% | 11.8% | 24.4%
CN1C(=O)CCSC1=S | 3.55% | -12.1% | -4.7% | -18.6% | 14.4% | -2.05%
CCCCCCCOC(=O)C(CC)CC | 6.8% | -6.45% | 5.45% | 2.85% | 2.65% | 6.45%
COc1ccc(-c2cc(=O)c3cccc(CC(=O)O)c3o2)cc1 | 8.2% | 11.7% | -0.3% | 31.1% | 2.05% | 18.4%
Cc1ccc(NC(=O)OCC(COc2ccc(Cl)cc2Cl)OC(=O)Nc2ccc(C)cc2)cc1 (stereo unspecified) | -27.8% | -24.9% | -0.55% | 16.1% | 11.2% | 9.05%
CC(C)(C)OC(=O)NC(CS(=O)(=O)O)C(=O)O (stereo unspecified) | -39.1% | -11.4% | -2.4% | 13.4% | 13% | -15.3%
O=S(=O)(CCl)Nc1ccncc1 | -16.6% | -9.6% | -25.6% | -77.2% | 3.1% | -16.8%
O=[N+]([O-])c1cccc(C(O)(C(F)(F)F)C(F)(F)F)c1 | -19.1% | 6.2% | 1.7% | 24.1% | 42.7% | 14%
CC(=O)Nc1ccc(C2C(C(=O)Nc3ccccc3)=C(C)NC(C)=C2C(=O)Nc2ccccc2)cc1 | 17.1% | -2.6% | 12.7% | 11.2% | 32.5% | -2.2%
CCCC(=O)C(O)CCC (stereo unspecified) | -20.5% | -16.7% | -2.6% | -47.9% | 1.65% | -26.1%
CN1C(=O)C23CCCN2C(=O)C1(C)SC(=N)S3 (stereo unspecified) | 2.35% | 7.6% | -2.55% | -45.4% | 2% | 4.95%
COC1=Cc2nc3ccccc3nc2OC1(C)C | -13.2% | 3.15% | 10.6% | -16.4% | 17.8% | 3.75%
C[N+](=C\c1ccccc1O)/N=C\c1ccccc1O | 7.15% | 2.05% | 6.75% | -35.6% | 8.2% | -1.5%
CSCC[C@H]1C(=O)N=C(N)N1C(=O)OCc1ccccc1 | -5.7% | 3.85% | 3.6% | -9.6% | -2.75% | 12.8%
CC(=O)OCC#Cc1ccccc1 | -10.9% | -14.1% | -0.2% | -17.6% | 19.4% | -1.2%
OC1(C#CC2(O)CCCC2)CCCC1 | -8.9% | -11.9% | 15.4% | -8.05% | -1.2% | 23.9%
COc1ccc(CSC(=S)Nc2ccc(F)c(C)c2)cc1 | 20.8% | 14.4% | 17.1% | 28.1% | 5.1% | 10.6%
Cn1cnc([N+](=O)[O-])c1SC1=NCCS1 | 7.8% | -1.4% | 10.2% | 25.3% | 22.9% | -7.5%
CCCCCNC(=S)NNC(N)=O | 4.2% | -0.15% | -12.8% | -0.7% | 5.25% | -0.75%
CCCCCCCCCC(=O)N/N=C/c1cccnc1 | 88.2% (active) | 87% (active) | 95.9% (active) | 26.2% | 71.1% (active) | 91.3% (active)
CC(C)OP(=O)(O)CCl | -16.9% | -12.6% | -24.4% | -11.4% | -13.6% | -26.3%

Compound | growth inhibition [1] | growth inhibition [2] | growth inhibition [3] | growth inhibition [4] | growth inhibition [5] | growth inhibition [6]
O=C(O)c1ccc(Cl)c(C(=O)O)c1 | 13.8% | 4.65% | 26.7% | 3.15% | -11.7% | 11.8%
CN(C)CCSc1n[nH]c(=O)[nH]c1=O | 2.4% | -6.35% | -7.35% | -23.4% | -16.1% | -3.45%
CC(=O)c1cccc(NC(=O)N2CCCCC2C)c1 (stereo unspecified) | -4.9% | 29.9% | 8.9% | -13.3% | 15.2% | -12.8%
CN1CCc2c1nc(-c1ccccc1)c1c2N(C)CC1 | 2.2% | -11% | -6.4% | 9.65% | -18.2% | -1.5%
FC(F)(F)c1nn2c(c(-c3ccccc3)c(-c3ccccc3)c3ccccc32)c1C(F)(F)F | 32.9% | 11.2% | 28.9% | 25.6% | -4.4% | 31.8%
O=C(O)CC(c1ccccc1Cl)C(CC(=O)O)c1ccccc1Cl (stereo unspecified) | 5.55% | -1.55% | -2.55% | 11.6% | -1.05% | 3.4%
COC(=O)C1C2CC3C1C3C2C(=O)OC (stereo unspecified) | -14.2% | -8.2% | -4.45% | 19.6% | -14.6% | -18.6%
CC(=O)Nc1ncc(CCC2OCCO2)c(=O)[nH]1 | -0.55% | -25.1% | 19.6% | -0.25% | 7.65% | 6.85%
Cc1ccc(N=NN(C)C)cc1NC(=O)NCC(=O)OC(C)(C)C | 4.7% | 8.7% | 4.95% | -31.6% | 7.25% | 7.8%
CC(C)(C)c1cc(-c2cc(C(C)(C)C)nc(N)n2)nc(N)n1 | -4.9% | -14.1% | -14% | -18.7% | -35.3% | -16.4%
[O-][n+]1cc[n+]([O-])c2cc(O)ccc21 | -13.5% | -25.1% | 3.8% | -20.1% | 1.1% | 10.7%
O=C1C(c2ccccc2)=C2c3ccccc3-c3ccccc3C2(O)C1c1ccccc1 (stereo unspecified) | 91.8% (active) | 94.8% (active) | 94.4% (active) | 91.5% (active) | 90.9% (active) | 94.2% (active)
COC(=O)C(=O)C(C(=O)C(=O)Nc1nc(=S)[nH][nH]1)c1nc2ccc([N+](=O)[O-])cc2[nH]c1=O (stereo unspecified) | 36% | 20.6% | 11.1% | -17.6% | 22.4% | 18.9%
O=C(/C=C(/CC(=O)c1ccccc1)C(=O)c1ccccc1)c1ccccc1 | -13.1% | -22.9% | -11.2% | -22.1% | -10.5% | -30.8%
CC1(C)CCCC2(C)C(C(=O)O)C3CCC45OC3(CC12)OC(=O)C4C1(C)CCCC(C)(C)C1CC5=O (stereo unspecified) | 2.15% | 5.65% | -0.9% | 2.85% | -2.1% | 9.25%
Cc1ccccc1NC(=O)CC(=O)NNC(Sc1ccccc1)c1cc(N=Nc2ccc(Br)cc2)ccc1O (stereo unspecified) | 19.3% | 14.1% | 27.1% | -3.95% | 17.9% | 18.9%
CCOC(=O)NC(=O)c1cn(CCN2CCN(C(=O)NCCCCCCNC(=O)N3CCN(CCn4cc(C(=O)NC(=O)OCC)c(=O)n(CCN(CC)CC)c4=O)CC3)CC2)c(=O)n(CCC(CC)CC)c1=O | -10.1% | 8.7% | -6.65% | -20.9% | 2.5% | -31.5%
CCCCCCNC(=O)c1ccc(C(=O)NCCCCCC)cc1 | 3.4% | -13.3% | -27% | -19.5% | 6% | -31.9%
CCCC(=O)C(C)(C)C | 18.2% | -12.4% | -35% | -41.5% | -22.1% | 6.75%
O=C1OC2C(Cl)CC(Cl)CC2C=C1c1cccc([N+](=O)[O-])c1 (stereo unspecified) | -3.3% | 12.2% | -16.6% | -21.9% | 11.8% | -0.4%
